Residue numbers refer to the chain shown, from its start.
Legend:
Experiment in all cases: PBM; 200 nM protein, PBS
Conditions in all cases: dsDNA, one strand shown
HOXA4 [1] = molecular target: HOXA4 (Homo sapiens, UniProt Q00056 201-287, W262R)
HOXA4 [2] = molecular target: HOXA4 (Homo sapiens, UniProt Q00056 201-287)
HOXA4 [3] = molecular target: HOXA4 (Homo sapiens, UniProt Q00056 201-287, W262F)
HOXC9 [4] = molecular target: HOXC9 (Homo sapiens, UniProt P31274 178-260, K195R)
HOXC10 [5] = molecular target: HOXC10 (Homo sapiens, UniProt Q9NYD6 254-340)
Chain of HOXC10 (Homo sapiens, UniProt Q9NYD6 254-340) (Q9NYD6 254-340): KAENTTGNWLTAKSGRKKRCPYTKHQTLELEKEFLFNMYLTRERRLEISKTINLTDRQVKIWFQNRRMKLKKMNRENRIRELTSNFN

HOXA2 [6] = molecular target: HOXA2 (Homo sapiens, UniProt O43364 129-215, R185T)
Chain of HOXA2 (Homo sapiens, UniProt O43364 129-215, R185T) (O43364 129-215 R185T): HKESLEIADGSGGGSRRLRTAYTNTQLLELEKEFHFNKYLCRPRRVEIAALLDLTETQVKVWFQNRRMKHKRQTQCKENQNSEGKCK

HOXC9 [7] = molecular target: HOXC9 (Homo sapiens, UniProt P31274 178-260)
Chain of HOXC9 (Homo sapiens, UniProt P31274 178-260) (P31274 178-260): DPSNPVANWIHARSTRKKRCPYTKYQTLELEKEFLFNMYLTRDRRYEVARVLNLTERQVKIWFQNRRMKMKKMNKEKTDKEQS

HOXC9 [8] = molecular target: HOXC9 (Homo sapiens, UniProt P31274 178-260, R193K)
Chain of HOXC9 (Homo sapiens, UniProt P31274 178-260, R193K) (P31274 178-260 R193K): as the sequence (P31274 178-260) above, with R16K counted along it

HOXA2 [9] = molecular target: HOXA2 (Homo sapiens, UniProt O43364 129-215, R185K)
Chain of HOXA2 (Homo sapiens, UniProt O43364 129-215, R185K) (O43364 129-215 R185K): as the sequence (O43364 129-215 R185T) above, with T57K counted along it

HOXC10 [10] = molecular target: HOXC10 (Homo sapiens, UniProt Q9NYD6 254-340, K271E)
Chain of HOXC10 (Homo sapiens, UniProt Q9NYD6 254-340, K271E) (Q9NYD6 254-340 K271E): as the sequence (Q9NYD6 254-340) above, with K18E counted along it

HOXC9 [11] = molecular target: HOXC9 (Homo sapiens, UniProt P31274 178-260, R222W)
Chain of HOXC9 (Homo sapiens, UniProt P31274 178-260, R222W) (P31274 178-260 R222W): as the sequence (P31274 178-260) above, with R45W counted along it

HOXA2 [12] = molecular target: HOXA2 (Homo sapiens, UniProt O43364 129-215, Y150S)
Chain of HOXA2 (Homo sapiens, UniProt O43364 129-215, Y150S) (O43364 129-215 Y150S): as the sequence (O43364 129-215 R185T) above, with Y22S, T57R counted along it

HOXA2 [13] = molecular target: HOXA2 (Homo sapiens, UniProt O43364 129-215)
Chain of HOXA2 (Homo sapiens, UniProt O43364 129-215) (O43364 129-215): as the sequence (O43364 129-215 R185T) above, with T57R counted along it

PAX4 [14] = molecular target: T1, PAX4 (Homo sapiens, UniProt O43316 9-242, R200K)
T1 sequence: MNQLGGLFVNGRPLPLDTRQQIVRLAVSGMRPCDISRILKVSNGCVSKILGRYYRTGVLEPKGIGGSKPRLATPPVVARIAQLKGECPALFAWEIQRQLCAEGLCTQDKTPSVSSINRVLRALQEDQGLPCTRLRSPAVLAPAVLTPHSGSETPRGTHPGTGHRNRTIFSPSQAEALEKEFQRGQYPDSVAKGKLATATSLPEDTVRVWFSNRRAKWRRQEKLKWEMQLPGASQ

PAX4 [15] = molecular target: T2, PAX4 (Homo sapiens, UniProt O43316 9-242)
T2 sequence: T1 sequence with K192R

NKX2-6 = molecular target: T3, NKX2-6 (Homo sapiens, UniProt A6NCS4 118-204, R150C)
T3 sequence: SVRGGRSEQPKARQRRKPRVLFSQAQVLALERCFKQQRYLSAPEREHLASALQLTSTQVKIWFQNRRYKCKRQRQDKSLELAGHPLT

PAX4 [16] = molecular target: T4, PAX4 (Homo sapiens, UniProt O43316 9-242, R200Q)
T4 sequence: T1 sequence with K192Q

PAX4 [17] = molecular target: T5, PAX4 (Homo sapiens, UniProt O43316 9-242, F177V)
T5 sequence: T1 sequence with F169V, K192R

PAX4 [18] = molecular target: T6, PAX4 (Homo sapiens, UniProt O43316 9-242, F177Y)
T6 sequence: T1 sequence with F169Y, K192R

PAX4 [19] = molecular target: T7, PAX4 (Homo sapiens, UniProt O43316 9-242, R227W)
T7 sequence: T1 sequence with K192R, R219W

PRRX1 [20] = molecular target: PRRX1 (Homo sapiens, UniProt P54821 80-166, F113S)
Chain of PRRX1 (Homo sapiens, UniProt P54821 80-166, F113S) (P54821 80-166 F113S): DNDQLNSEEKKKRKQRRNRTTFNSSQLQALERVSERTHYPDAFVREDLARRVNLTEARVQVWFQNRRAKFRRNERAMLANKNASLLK

PRRX1 [21] = molecular target: PRRX1 (Homo sapiens, UniProt P54821 80-166)
Chain of PRRX1 (Homo sapiens, UniProt P54821 80-166) (P54821 80-166): as the sequence (P54821 80-166 F113S) above, with S34F counted along it

HOXD13 [22] = molecular target: HOXD13 (Homo sapiens, UniProt P35453 263-343, T313R)
Chain of HOXD13 (Homo sapiens, UniProt P35453 263-343, T313R) (P35453 263-343 T313R): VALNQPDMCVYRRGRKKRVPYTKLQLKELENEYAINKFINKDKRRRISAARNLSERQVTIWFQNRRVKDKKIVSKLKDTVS

HOXD13 [23] = molecular target: HOXD13 (Homo sapiens, UniProt P35453 263-343)
Chain of HOXD13 (Homo sapiens, UniProt P35453 263-343) (P35453 263-343): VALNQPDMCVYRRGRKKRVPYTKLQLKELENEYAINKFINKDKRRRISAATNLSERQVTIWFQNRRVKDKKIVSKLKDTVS

HOXD13 [24] = molecular target: HOXD13 (Homo sapiens, UniProt P35453 263-343, T313A)
Chain of HOXD13 (Homo sapiens, UniProt P35453 263-343, T313A) (P35453 263-343 T313A): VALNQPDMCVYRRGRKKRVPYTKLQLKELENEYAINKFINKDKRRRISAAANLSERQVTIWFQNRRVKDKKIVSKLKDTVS

ALX4 [25] = molecular target: ALX4 (Homo sapiens, UniProt Q9H161 200-286)
Chain of ALX4 (Homo sapiens, UniProt Q9H161 200-286) (Q9H161 200-286): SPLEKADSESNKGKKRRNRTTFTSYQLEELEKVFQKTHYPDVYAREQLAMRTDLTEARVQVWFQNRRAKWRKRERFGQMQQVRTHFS

ALX4 [26] = molecular target: ALX4 (Homo sapiens, UniProt Q9H161 200-286, Q225E)
Chain of ALX4 (Homo sapiens, UniProt Q9H161 200-286, Q225E) (Q9H161 200-286 Q225E): as the sequence (Q9H161 200-286) above, with Q26E counted along it

MSX2 [27] = molecular target: MSX2 (Homo sapiens, UniProt P35548 130-214, R199I)
Chain of MSX2 (Homo sapiens, UniProt P35548 130-214, R199I) (P35548 130-214 R199I): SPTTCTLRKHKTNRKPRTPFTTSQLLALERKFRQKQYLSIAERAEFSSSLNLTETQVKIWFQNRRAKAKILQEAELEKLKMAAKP

MSX2 [28] = molecular target: MSX2 (Homo sapiens, UniProt P35548 130-214)
Chain of MSX2 (Homo sapiens, UniProt P35548 130-214) (P35548 130-214): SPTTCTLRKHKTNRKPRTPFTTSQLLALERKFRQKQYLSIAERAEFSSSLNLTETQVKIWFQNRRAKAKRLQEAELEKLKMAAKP

VAX1 [29] = molecular target: VAX1 (Homo sapiens, UniProt Q5SQQ9 86-172)
Chain of VAX1 (Homo sapiens, UniProt Q5SQQ9 86-172) (Q5SQQ9 86-172): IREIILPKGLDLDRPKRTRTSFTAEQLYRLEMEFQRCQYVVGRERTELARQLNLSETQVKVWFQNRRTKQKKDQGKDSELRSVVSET

MSX2 [30] = molecular target: MSX2 (Homo sapiens, UniProt P35548 130-214, F161Y)
Chain of MSX2 (Homo sapiens, UniProt P35548 130-214, F161Y) (P35548 130-214 F161Y): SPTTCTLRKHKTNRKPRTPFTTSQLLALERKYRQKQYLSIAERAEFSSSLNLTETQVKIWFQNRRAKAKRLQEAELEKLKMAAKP

VAX1 [31] = molecular target: VAX1 (Homo sapiens, UniProt Q5SQQ9 86-172, T142I)
Chain of VAX1 (Homo sapiens, UniProt Q5SQQ9 86-172, T142I) (Q5SQQ9 86-172 T142I): as the sequence (Q5SQQ9 86-172) above, with T57I counted along it

VAX1 [32] = molecular target: VAX1 (Homo sapiens, UniProt Q5SQQ9 86-172, K157R)
Chain of VAX1 (Homo sapiens, UniProt Q5SQQ9 86-172, K157R) (Q5SQQ9 86-172 K157R): as the sequence (Q5SQQ9 86-172) above, with K72R counted along it

ALX3 [33] = molecular target: ALX3 (Homo sapiens, UniProt O95076 139-225, L168Q)
Chain of ALX3 (Homo sapiens, UniProt O95076 139-225, L168Q) (O95076 139-225 L168Q): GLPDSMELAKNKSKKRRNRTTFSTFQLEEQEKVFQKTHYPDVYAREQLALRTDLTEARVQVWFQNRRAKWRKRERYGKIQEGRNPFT

ALX3 [34] = molecular target: ALX3 (Homo sapiens, UniProt O95076 139-225, L168V)
Chain of ALX3 (Homo sapiens, UniProt O95076 139-225, L168V) (O95076 139-225 L168V): as the sequence (O95076 139-225 L168Q) above, with Q30V counted along it

Chain of HOXA4 (Homo sapiens, UniProt Q00056 201-287, W262F) (Q00056 201-287 W262F): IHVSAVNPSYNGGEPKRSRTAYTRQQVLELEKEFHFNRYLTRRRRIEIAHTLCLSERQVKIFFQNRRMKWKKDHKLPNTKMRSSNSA
Chain of HOXA4 (Homo sapiens, UniProt Q00056 201-287, W262R) (Q00056 201-287 W262R): as the sequence (Q00056 201-287 W262F) above, with F62R counted along it
Chain of HOXC9 (Homo sapiens, UniProt P31274 178-260, K195R) (P31274 178-260 K195R): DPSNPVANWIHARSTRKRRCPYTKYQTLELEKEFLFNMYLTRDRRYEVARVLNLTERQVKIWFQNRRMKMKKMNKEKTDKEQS
Chain of HOXA4 (Homo sapiens, UniProt Q00056 201-287) (Q00056 201-287): as the sequence (Q00056 201-287 W262F) above, with F62W counted along it

GTTCTTAA
binding signal (HOXA4 [1]): 10.3 upbm affinity estimate (log intensity, higher = more binding, comparable within an allelic series)
binding signal (HOXA4 [2]): 11.4 upbm affinity estimate (log intensity, higher = more binding, comparable within an allelic series)
binding signal (HOXA4 [3]): 10.5 upbm affinity estimate (log intensity, higher = more binding, comparable within an allelic series)

TGATGACA
binding signal (HOXA4 [1]): 10.2 upbm affinity estimate (log intensity, higher = more binding, comparable within an allelic series)
binding signal (HOXA4 [2]): 11.8 upbm affinity estimate (log intensity, higher = more binding, comparable within an allelic series)

AAGATTAC
binding signal (HOXA4 [1]): 10.2 upbm affinity estimate (log intensity, higher = more binding, comparable within an allelic series)
binding signal (HOXA4 [2]): 11.1 upbm affinity estimate (log intensity, higher = more binding, comparable within an allelic series)
binding signal (HOXA4 [3]): 10.4 upbm affinity estimate (log intensity, higher = more binding, comparable within an allelic series)

CCAGTCGG
binding signal (HOXC9 [4]): 9.76 upbm affinity estimate (log intensity, higher = more binding, comparable within an allelic series)
binding signal (HOXC10 [5]): 10.1 upbm affinity estimate (log intensity, higher = more binding, comparable within an allelic series)
binding signal (HOXA2 [6]): 7.11 upbm affinity estimate (log intensity, higher = more binding, comparable within an allelic series)
binding signal (HOXC9 [7]): 9.93 upbm affinity estimate (log intensity, higher = more binding, comparable within an allelic series)
binding signal (HOXC9 [8]): 9.79 upbm affinity estimate (log intensity, higher = more binding, comparable within an allelic series)
binding signal (HOXA2 [9]): 10.4 upbm affinity estimate (log intensity, higher = more binding, comparable within an allelic series)
binding signal (HOXC10 [10]): 10 upbm affinity estimate (log intensity, higher = more binding, comparable within an allelic series)
binding signal (HOXC9 [11]): 9.69 upbm affinity estimate (log intensity, higher = more binding, comparable within an allelic series)
binding signal (HOXA2 [12]): 10.4 upbm affinity estimate (log intensity, higher = more binding, comparable within an allelic series)
binding signal (HOXA2 [13]): 7.25 upbm affinity estimate (log intensity, higher = more binding, comparable within an allelic series)

CCGGGAGC
binding signal (HOXC9 [4]): 9.52 upbm affinity estimate (log intensity, higher = more binding, comparable within an allelic series)
binding signal (PAX4 [14]): 9.29 upbm affinity estimate (log intensity, higher = more binding, comparable within an allelic series)
binding signal (PAX4 [15]): 9.27 upbm affinity estimate (log intensity, higher = more binding, comparable within an allelic series)
binding signal (NKX2-6): 9.24 upbm affinity estimate (log intensity, higher = more binding, comparable within an allelic series)
binding signal (HOXC9 [7]): 9.61 upbm affinity estimate (log intensity, higher = more binding, comparable within an allelic series)
binding signal (PAX4 [16]): 9.33 upbm affinity estimate (log intensity, higher = more binding, comparable within an allelic series)
binding signal (HOXC9 [8]): 9.49 upbm affinity estimate (log intensity, higher = more binding, comparable within an allelic series)
binding signal (PAX4 [17]): 9.16 upbm affinity estimate (log intensity, higher = more binding, comparable within an allelic series)
binding signal (PAX4 [18]): 9.2 upbm affinity estimate (log intensity, higher = more binding, comparable within an allelic series)
binding signal (HOXC9 [11]): 9.58 upbm affinity estimate (log intensity, higher = more binding, comparable within an allelic series)
binding signal (PAX4 [19]): 9.25 upbm affinity estimate (log intensity, higher = more binding, comparable within an allelic series)

GTAAATAC
binding signal (HOXA4 [1]): 10.3 upbm affinity estimate (log intensity, higher = more binding, comparable within an allelic series)
binding signal (HOXA4 [2]): 11.3 upbm affinity estimate (log intensity, higher = more binding, comparable within an allelic series)

CCCCTCAC
binding signal (HOXC9 [4]): 9.6 upbm affinity estimate (log intensity, higher = more binding, comparable within an allelic series)
binding signal (PRRX1 [20]): 9.49 upbm affinity estimate (log intensity, higher = more binding, comparable within an allelic series)
binding signal (HOXC9 [7]): 9.72 upbm affinity estimate (log intensity, higher = more binding, comparable within an allelic series)
binding signal (HOXC9 [8]): 9.5 upbm affinity estimate (log intensity, higher = more binding, comparable within an allelic series)
binding signal (HOXC9 [11]): 9.75 upbm affinity estimate (log intensity, higher = more binding, comparable within an allelic series)
binding signal (PRRX1 [21]): 9.53 upbm affinity estimate (log intensity, higher = more binding, comparable within an allelic series)

GACCTCGC
binding signal (HOXC9 [4]): 9.59 upbm affinity estimate (log intensity, higher = more binding, comparable within an allelic series)
binding signal (HOXC10 [5]): 10 upbm affinity estimate (log intensity, higher = more binding, comparable within an allelic series)
binding signal (HOXC9 [7]): 9.54 upbm affinity estimate (log intensity, higher = more binding, comparable within an allelic series)
binding signal (HOXC9 [8]): 9.57 upbm affinity estimate (log intensity, higher = more binding, comparable within an allelic series)
binding signal (HOXC10 [10]): 9.99 upbm affinity estimate (log intensity, higher = more binding, comparable within an allelic series)
binding signal (HOXC9 [11]): 9.76 upbm affinity estimate (log intensity, higher = more binding, comparable within an allelic series)

ATTTACGA
binding signal (HOXC9 [4]): 12.4 upbm affinity estimate (log intensity, higher = more binding, comparable within an allelic series)
binding signal (HOXC10 [5]): 12.3 upbm affinity estimate (log intensity, higher = more binding, comparable within an allelic series)
binding signal (HOXC9 [7]): 12.6 upbm affinity estimate (log intensity, higher = more binding, comparable within an allelic series)
binding signal (HOXD13 [22]): 10.9 upbm affinity estimate (log intensity, higher = more binding, comparable within an allelic series)
binding signal (HOXC9 [8]): 12.4 upbm affinity estimate (log intensity, higher = more binding, comparable within an allelic series)
binding signal (HOXD13 [23]): 12 upbm affinity estimate (log intensity, higher = more binding, comparable within an allelic series)
binding signal (HOXC10 [10]): 11.8 upbm affinity estimate (log intensity, higher = more binding, comparable within an allelic series)
binding signal (HOXD13 [24]): 11.8 upbm affinity estimate (log intensity, higher = more binding, comparable within an allelic series)
binding signal (HOXC9 [11]): 10.9 upbm affinity estimate (log intensity, higher = more binding, comparable within an allelic series)

CGTCAATA
binding signal (HOXA4 [1]): 10.2 upbm affinity estimate (log intensity, higher = more binding, comparable within an allelic series)
binding signal (HOXA4 [2]): 10.9 upbm affinity estimate (log intensity, higher = more binding, comparable within an allelic series)

CCCTCCAG
binding signal (HOXC9 [4]): 9.59 upbm affinity estimate (log intensity, higher = more binding, comparable within an allelic series)
binding signal (HOXC10 [5]): 10.1 upbm affinity estimate (log intensity, higher = more binding, comparable within an allelic series)
binding signal (HOXC9 [7]): 9.64 upbm affinity estimate (log intensity, higher = more binding, comparable within an allelic series)
binding signal (HOXC9 [8]): 9.54 upbm affinity estimate (log intensity, higher = more binding, comparable within an allelic series)
binding signal (HOXC10 [10]): 10.1 upbm affinity estimate (log intensity, higher = more binding, comparable within an allelic series)
binding signal (HOXC9 [11]): 9.74 upbm affinity estimate (log intensity, higher = more binding, comparable within an allelic series)

CCGGCTAG
binding signal (HOXC9 [4]): 9.47 upbm affinity estimate (log intensity, higher = more binding, comparable within an allelic series)
binding signal (ALX4 [25]): 8.04 upbm affinity estimate (log intensity, higher = more binding, comparable within an allelic series)
binding signal (ALX4 [26]): 8.02 upbm affinity estimate (log intensity, higher = more binding, comparable within an allelic series)
binding signal (HOXC9 [7]): 9.55 upbm affinity estimate (log intensity, higher = more binding, comparable within an allelic series)
binding signal (MSX2 [27]): 9.38 upbm affinity estimate (log intensity, higher = more binding, comparable within an allelic series)
binding signal (HOXC9 [8]): 9.53 upbm affinity estimate (log intensity, higher = more binding, comparable within an allelic series)
binding signal (MSX2 [28]): 9.32 upbm affinity estimate (log intensity, higher = more binding, comparable within an allelic series)
binding signal (VAX1 [29]): 6.74 upbm affinity estimate (log intensity, higher = more binding, comparable within an allelic series)
binding signal (HOXC9 [11]): 9.7 upbm affinity estimate (log intensity, higher = more binding, comparable within an allelic series)
binding signal (MSX2 [30]): 9.36 upbm affinity estimate (log intensity, higher = more binding, comparable within an allelic series)
binding signal (VAX1 [31]): 6.97 upbm affinity estimate (log intensity, higher = more binding, comparable within an allelic series)
binding signal (VAX1 [32]): 6.86 upbm affinity estimate (log intensity, higher = more binding, comparable within an allelic series)

CTAATCTA
binding signal (HOXA4 [1]): 10.3 upbm affinity estimate (log intensity, higher = more binding, comparable within an allelic series)
binding signal (HOXA4 [2]): 12 upbm affinity estimate (log intensity, higher = more binding, comparable within an allelic series)

AATTAAAA
binding signal (HOXC9 [4]): 12.5 upbm affinity estimate (log intensity, higher = more binding, comparable within an allelic series)
binding signal (PRRX1 [20]): 11.2 upbm affinity estimate (log intensity, higher = more binding, comparable within an allelic series)
binding signal (ALX4 [26]): 12.8 upbm affinity estimate (log intensity, higher = more binding, comparable within an allelic series)
binding signal (HOXC10 [10]): 11.8 upbm affinity estimate (log intensity, higher = more binding, comparable within an allelic series)
binding signal (ALX3 [33]): 10.3 upbm affinity estimate (log intensity, higher = more binding, comparable within an allelic series)
binding signal (ALX3 [34]): 9.86 upbm affinity estimate (log intensity, higher = more binding, comparable within an allelic series)

CACGATCA
binding signal (HOXA4 [1]): 10.2 upbm affinity estimate (log intensity, higher = more binding, comparable within an allelic series)
binding signal (HOXA4 [2]): 11 upbm affinity estimate (log intensity, higher = more binding, comparable within an allelic series)
binding signal (HOXA4 [3]): 10.3 upbm affinity estimate (log intensity, higher = more binding, comparable within an allelic series)

From PMC11006913
